Drawing on ChEMBL document CHEMBL3988442, “University of Dundee, Small-Polar-MMV Screening Library” (2021), this text covers Percent Effect for five compounds.

For some assays here: Potency and affinity values are given separately.

Set-up in all cases: scale not given: direction of the effect not stated beside the values
Experiment [1] concerns the target Protein translocase subunit SecA (Escherichia coli (strain K12)) (UniProt P10408). In words: Assay to Identify E. coli SecA ATPase Inhibitors. Particulars: 30 µM. It counts as functional.
Experiment [2] addresses T1, Ubiquitin-activating enzyme e1, putative (Leishmania donovani (strain BPK282A1)) (UniProt E9BSI1).
T1 sequence (whole entry): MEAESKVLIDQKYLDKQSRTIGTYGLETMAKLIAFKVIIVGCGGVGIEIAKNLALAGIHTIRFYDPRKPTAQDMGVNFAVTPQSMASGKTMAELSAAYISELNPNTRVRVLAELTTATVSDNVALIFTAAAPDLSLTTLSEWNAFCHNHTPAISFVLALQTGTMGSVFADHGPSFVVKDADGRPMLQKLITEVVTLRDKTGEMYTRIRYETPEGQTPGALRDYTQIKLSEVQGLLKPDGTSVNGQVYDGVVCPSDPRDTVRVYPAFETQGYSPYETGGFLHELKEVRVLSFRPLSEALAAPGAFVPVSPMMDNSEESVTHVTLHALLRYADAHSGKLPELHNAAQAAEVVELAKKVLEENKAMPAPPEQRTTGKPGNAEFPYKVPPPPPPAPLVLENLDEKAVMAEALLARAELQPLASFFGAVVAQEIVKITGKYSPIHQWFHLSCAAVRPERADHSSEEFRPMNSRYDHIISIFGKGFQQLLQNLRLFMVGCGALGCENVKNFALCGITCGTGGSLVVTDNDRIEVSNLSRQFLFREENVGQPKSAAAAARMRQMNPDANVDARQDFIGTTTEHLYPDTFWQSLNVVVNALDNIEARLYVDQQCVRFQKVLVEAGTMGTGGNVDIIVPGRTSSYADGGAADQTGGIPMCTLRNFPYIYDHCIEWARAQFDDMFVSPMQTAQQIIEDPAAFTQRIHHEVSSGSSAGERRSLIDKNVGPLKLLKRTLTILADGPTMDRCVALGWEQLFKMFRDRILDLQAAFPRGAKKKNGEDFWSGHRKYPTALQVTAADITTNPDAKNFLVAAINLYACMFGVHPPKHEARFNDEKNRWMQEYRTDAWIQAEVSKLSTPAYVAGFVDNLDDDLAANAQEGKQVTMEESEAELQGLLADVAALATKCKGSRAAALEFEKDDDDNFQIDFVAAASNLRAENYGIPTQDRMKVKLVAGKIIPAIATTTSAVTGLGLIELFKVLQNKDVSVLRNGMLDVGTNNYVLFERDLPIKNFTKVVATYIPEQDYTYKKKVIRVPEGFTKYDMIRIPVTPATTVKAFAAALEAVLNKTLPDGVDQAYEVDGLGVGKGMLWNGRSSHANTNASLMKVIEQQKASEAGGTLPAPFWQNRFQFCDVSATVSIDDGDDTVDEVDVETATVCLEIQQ
In words: Leishmania donovani Ubiquitin Activating Enzyme (LdE1). It counts as functional. To be noted: 30 µM.

The target of experiment [3] is T2, Aspartate--tRNA(Asp/Asn) ligase (Mycobacterium tuberculosis (strain ATCC 25618 / H37Rv)) (UniProt P9WFW3). Further: in the data most compounds retested in dose-response had high values.
T2 sequence (whole entry): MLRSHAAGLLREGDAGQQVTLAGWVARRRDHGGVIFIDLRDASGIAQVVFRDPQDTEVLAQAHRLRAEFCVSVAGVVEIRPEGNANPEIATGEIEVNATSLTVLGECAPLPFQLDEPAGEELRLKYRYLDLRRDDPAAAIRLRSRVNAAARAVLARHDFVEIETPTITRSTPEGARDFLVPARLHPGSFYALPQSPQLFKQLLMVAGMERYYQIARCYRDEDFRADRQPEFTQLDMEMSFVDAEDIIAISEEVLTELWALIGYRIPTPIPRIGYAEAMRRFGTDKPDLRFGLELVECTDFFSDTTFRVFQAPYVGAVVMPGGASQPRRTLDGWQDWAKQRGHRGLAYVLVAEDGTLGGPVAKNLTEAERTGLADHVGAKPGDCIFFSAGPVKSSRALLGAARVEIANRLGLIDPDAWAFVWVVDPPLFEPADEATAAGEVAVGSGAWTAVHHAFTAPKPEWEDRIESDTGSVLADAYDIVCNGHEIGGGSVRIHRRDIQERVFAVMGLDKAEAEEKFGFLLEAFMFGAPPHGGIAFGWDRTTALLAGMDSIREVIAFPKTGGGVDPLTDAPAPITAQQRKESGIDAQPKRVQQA
The experiment is described as follows: Assay for Asp RNA synthetase-1 from Mycobacterium tuberculosis. It counts as functional. Particulars: 30 µM.

Experiment [4] deals with AMP-activated protein kinase, AMPK (Homo sapiens) (UniProt P54646+O43741+P54619+Q9UGJ0+Q9Y478+Q13131+Q9UGI9). In words: AMP-dependent Kinase enzyme assay. An in vitro enzyme assay that detects ADP turnover that is directly proportional to AMPK activity. This uses naive AMPK that is activated during the assay with MK-8722. It counts as functional. To be noted: 30 µM.
Experiment [5] concerns the target Sialic acid-binding Ig-like lectin 9 (Homo sapiens) (UniProt Q9Y336). The experiment is described as follows: Hs-Siglec9 ALPHAscreen SOP 20170721. Particulars: 10 µM. For orientation: In Alpha technology, singlet oxygen from a donor bead excites a nearby acceptor bead.
Experiment [6] relates to Trypanosoma cruzi. In words: Trypanosoma cruzi phosphomannomutase and mannose-1-phosphate guanylyltransferase assay. It counts as functional. To be noted: 10 µM.
In experiment [7] the target is T3, Arginase-2, mitochondrial (Homo sapiens) (UniProt P78540).
T3 sequence (whole entry): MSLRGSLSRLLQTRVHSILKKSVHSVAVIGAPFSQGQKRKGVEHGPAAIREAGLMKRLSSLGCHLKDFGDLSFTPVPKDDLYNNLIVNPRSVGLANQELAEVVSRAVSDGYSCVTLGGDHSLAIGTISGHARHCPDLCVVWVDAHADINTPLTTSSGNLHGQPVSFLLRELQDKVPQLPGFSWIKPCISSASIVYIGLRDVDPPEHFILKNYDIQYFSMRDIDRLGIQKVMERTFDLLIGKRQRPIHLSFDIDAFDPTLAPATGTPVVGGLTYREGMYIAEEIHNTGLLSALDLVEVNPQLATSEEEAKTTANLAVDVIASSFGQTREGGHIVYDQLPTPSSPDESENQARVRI
In words: in vitro enzyme assay to detect the production of urea directly proportional to the activity of Arginase II. Further: in the data most compounds retested in dose-response had high values. It counts as functional. Particulars: 33.3 µM.

Experiment [8] addresses T4, Proteasome subunit beta (Trypanosoma cruzi) (UniProt O96673).
T4 sequence (whole entry): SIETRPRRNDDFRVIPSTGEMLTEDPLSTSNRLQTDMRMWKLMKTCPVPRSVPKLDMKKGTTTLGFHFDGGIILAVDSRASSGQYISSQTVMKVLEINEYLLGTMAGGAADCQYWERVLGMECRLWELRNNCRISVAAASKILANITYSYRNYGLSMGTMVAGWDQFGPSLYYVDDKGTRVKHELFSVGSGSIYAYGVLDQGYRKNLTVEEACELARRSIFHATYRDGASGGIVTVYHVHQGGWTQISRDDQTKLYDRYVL
The experiment is described as follows: Trypanosoma cruzi proteasome chymotrypsin-like activity (TcProtChymo) assay. Further: in the data most compounds retested in dose-response had high values. It counts as functional. To be noted: 9.37 µM.

For experiment [9], the species on record is Homo sapiens. The experiment is described as follows: To identify inhibition of the IFN signalling (Jak-Stat) pathway via expression of an eGFP reporter gene under the control of an IFN-stimulated response element (ISRE) containing MxA promoter. To be noted: 30 µM. It counts as functional. (In general: Reporter assays use an easily measured gene product as a stand-in for the process of interest.)

Experiment [10] deals with Shiga toxin 2 (Escherichia coli O157:H7) (UniProt P09385+P09386). In words: E. coli 0.157:H7 Shiga Toxin SOP - stx2 screening assay. It counts as functional. Particulars: 30 µM.
The target of experiment [11] is T5, Tyrosyl-tRNA synthetase, putative (Trypanosoma cruzi (strain CL Brener)) (UniProt Q4DSP6).
T5 sequence (whole entry): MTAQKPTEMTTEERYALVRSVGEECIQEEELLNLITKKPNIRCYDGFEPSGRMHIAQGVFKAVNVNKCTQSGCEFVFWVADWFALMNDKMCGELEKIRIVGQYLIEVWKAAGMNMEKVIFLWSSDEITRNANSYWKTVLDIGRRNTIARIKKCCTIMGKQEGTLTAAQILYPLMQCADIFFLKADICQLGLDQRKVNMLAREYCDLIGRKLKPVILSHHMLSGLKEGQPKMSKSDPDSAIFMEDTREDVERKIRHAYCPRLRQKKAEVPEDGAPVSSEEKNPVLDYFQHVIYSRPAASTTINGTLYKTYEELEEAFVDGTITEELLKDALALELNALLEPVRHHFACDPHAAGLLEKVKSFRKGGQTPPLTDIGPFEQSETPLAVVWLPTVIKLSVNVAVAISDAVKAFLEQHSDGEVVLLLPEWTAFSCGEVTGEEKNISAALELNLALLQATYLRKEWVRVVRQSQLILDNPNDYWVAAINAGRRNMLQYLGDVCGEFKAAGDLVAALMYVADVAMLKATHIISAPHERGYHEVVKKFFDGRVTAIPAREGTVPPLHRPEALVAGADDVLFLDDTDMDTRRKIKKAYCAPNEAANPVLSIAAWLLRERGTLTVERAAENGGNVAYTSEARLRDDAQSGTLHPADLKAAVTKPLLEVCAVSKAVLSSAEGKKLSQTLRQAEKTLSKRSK
The experiment is described as follows: Trypanosoma cruzi tyrosyl tRNA synthetase (TcYRS) _High Tyrosine SOP. Further: in the data most compounds retested in dose-response had high values. It counts as functional. Particulars: 30 µM.

In experiment [12] the target is T5, Tyrosyl-tRNA synthetase, putative (Trypanosoma cruzi (strain CL Brener)). The experiment is described as follows: Trypanosoma cruzi tyrosyl tRNA synthetase (TcYRS) SOP. It counts as functional. Particulars: 30 µM.
The target in experiment [13] is Chromo domain-containing protein 1 (Saccharomyces cerevisiae (strain ATCC 204508 / S288c) (Baker's yeast)) (UniProt P32657). The experiment is described as follows: ScCHD-1 Enzyme Inhibition Assay. Further: in the data most compounds retested in dose-response had high values. Particulars: 30 µM. It counts as functional.
Sequence of Chromo domain-containing protein 1 (Saccharomyces cerevisiae (strain ATCC 204508 / S288c) (Baker's yeast)) (P32657 whole entry, the tested form may be a part): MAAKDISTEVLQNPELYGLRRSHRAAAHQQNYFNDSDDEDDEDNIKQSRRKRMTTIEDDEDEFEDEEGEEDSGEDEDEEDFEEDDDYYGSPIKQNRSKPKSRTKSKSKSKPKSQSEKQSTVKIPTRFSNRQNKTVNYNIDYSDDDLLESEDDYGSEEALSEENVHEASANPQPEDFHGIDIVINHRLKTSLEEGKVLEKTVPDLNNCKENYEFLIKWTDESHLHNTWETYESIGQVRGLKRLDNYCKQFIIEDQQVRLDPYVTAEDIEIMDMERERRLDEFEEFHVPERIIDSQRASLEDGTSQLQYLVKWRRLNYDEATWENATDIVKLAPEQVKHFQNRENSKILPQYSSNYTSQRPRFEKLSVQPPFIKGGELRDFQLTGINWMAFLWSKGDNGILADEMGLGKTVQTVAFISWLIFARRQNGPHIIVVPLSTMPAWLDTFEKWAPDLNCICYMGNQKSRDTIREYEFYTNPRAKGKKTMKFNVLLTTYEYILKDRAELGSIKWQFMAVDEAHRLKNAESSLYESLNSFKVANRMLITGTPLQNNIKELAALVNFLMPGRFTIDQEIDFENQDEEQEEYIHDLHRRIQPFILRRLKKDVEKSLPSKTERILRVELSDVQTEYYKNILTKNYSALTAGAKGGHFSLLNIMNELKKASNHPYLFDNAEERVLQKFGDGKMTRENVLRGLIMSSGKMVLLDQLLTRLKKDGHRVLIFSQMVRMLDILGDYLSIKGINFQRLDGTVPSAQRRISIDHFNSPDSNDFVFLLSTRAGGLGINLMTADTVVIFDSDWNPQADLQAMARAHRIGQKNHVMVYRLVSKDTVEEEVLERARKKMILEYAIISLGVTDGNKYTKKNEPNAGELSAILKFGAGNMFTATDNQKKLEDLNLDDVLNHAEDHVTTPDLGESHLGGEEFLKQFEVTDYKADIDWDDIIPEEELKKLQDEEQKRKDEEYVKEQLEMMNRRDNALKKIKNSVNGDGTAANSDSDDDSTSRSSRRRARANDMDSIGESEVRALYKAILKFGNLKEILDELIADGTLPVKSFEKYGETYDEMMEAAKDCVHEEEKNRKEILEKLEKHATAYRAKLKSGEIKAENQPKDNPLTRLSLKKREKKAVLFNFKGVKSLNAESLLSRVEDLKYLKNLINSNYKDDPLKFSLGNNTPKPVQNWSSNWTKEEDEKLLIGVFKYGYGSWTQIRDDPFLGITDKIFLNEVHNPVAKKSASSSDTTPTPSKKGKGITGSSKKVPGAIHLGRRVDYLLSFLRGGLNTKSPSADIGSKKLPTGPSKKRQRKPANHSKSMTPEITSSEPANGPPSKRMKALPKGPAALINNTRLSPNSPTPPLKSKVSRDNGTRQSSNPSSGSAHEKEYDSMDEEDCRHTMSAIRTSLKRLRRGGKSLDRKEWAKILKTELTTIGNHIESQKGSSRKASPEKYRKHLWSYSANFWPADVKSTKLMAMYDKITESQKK

Sequence of Sialic acid-binding Ig-like lectin 9 (Homo sapiens) (Q9Y336 whole entry): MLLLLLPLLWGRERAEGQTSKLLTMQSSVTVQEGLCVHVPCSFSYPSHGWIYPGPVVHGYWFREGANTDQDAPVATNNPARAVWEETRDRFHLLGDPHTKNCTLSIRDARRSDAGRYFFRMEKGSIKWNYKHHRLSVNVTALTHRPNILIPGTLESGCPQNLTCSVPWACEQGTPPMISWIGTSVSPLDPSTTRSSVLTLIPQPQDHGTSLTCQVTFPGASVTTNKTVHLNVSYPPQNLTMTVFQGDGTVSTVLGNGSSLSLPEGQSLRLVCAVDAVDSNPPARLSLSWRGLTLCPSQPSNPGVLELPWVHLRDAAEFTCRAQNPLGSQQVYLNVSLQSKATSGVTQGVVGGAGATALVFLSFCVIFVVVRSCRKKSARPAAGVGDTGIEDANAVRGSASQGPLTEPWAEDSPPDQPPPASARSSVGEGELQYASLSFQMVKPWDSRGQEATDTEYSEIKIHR
Sequence of Protein translocase subunit SecA (Escherichia coli (strain K12)) (P10408 whole entry): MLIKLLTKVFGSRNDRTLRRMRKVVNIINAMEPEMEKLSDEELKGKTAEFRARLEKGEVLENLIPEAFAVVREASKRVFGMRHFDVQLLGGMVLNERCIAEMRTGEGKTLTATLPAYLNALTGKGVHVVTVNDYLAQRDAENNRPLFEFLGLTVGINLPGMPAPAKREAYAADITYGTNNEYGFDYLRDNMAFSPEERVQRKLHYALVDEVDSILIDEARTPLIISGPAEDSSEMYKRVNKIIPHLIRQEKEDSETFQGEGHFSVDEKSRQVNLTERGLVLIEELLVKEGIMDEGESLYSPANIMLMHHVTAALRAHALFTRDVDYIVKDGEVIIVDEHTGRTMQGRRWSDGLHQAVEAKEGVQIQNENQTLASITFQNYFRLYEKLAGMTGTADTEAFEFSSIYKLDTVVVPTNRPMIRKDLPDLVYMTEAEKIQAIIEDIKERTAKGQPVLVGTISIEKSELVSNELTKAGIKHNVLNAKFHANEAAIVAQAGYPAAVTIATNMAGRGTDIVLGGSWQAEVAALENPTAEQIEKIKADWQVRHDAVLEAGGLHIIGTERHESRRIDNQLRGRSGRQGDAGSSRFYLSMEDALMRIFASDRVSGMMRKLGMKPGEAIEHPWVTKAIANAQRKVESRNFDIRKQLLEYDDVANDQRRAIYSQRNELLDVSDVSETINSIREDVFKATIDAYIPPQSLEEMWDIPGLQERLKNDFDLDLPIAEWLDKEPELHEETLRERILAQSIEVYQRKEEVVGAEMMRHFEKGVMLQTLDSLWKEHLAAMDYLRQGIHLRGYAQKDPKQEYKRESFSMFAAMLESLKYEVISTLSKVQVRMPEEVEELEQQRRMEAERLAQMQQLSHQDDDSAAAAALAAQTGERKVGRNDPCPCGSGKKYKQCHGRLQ

In the case of `COc1cc(CNC(C)Cn2cccn2)cc(OC)c1OC` (stereo not given), the Percent Effect in experiment [1] is 0.206%; in [2], 18.2%; in experiment [3], -3.28%; in experiment [4] it was 0.589%; in experiment [5], -6.87%; in experiment [6], -7.3%. For the same compound, the Percent Effect in [7] was 4.98%; in experiment [8] it was 2.87%; in [9] it was 29.8%; in [10], -15.9%; in [11] it was 7.77%; in experiment [12], 14.6%. The Percent Effect in [13] was -9.78%.

Regarding `Cc1c(CC(=O)N2CCN(CC(F)(F)F)CC2)nnn1-c1ccccc1`, the Percent Effect is -3.34% in experiment [1]; 10.4% in experiment [2]; 12.8% in [3]; -2.43% in experiment [4]; 2.86% in experiment [5]; -2.65% in experiment [6]. In addition, the Percent Effect in experiment [7] was 2.76%; in experiment [8], 10.8%; in experiment [9], 11.9%; in [10], -45.5%; in experiment [11] it was 4.3%; in experiment [12], 8.64%. In addition, the Percent Effect in [13] was -1.92%.

For the compound `Cn1ccnc1CN1CCC2(CC(=O)N(c3cncnc3)C2)C1` (stereo not given), the Percent Effect is -1.68% in [1]; 2.7% in experiment [2]; -3.41% in experiment [3]; 10% in experiment [4]; 1.79% in experiment [5]; -2.64% in experiment [6]. The Percent Effect in experiment [7] was found to be 2.23%; in experiment [8], 21.2%; in experiment [9], 2.89%; in experiment [10], 0.165%; in experiment [11], 2.16%; in [12] it was 12.8%. Also, the Percent Effect in [13] came to 1.86%.

`Cc1noc(C)c1CN1CC[C@@H]2O[C@@H](COCC(C)C)CC[C@@H]21`: the Percent Effect in experiment [1] was -2.23%; in [2], 0%; in experiment [3], -1.08%; in experiment [4], 1.3%; in experiment [5], 5.58%; in [6], -1.16%. The Percent Effect is -49.3% in experiment [7]; 2.22% in [8]; 8.8% in experiment [9]; 2.31% in experiment [10]; 2.08% in [11]; 2.5% in experiment [12]. For the same compound, the Percent Effect in experiment [13] was 1.48%.

With `CCN1CCC2(COCc3cnc(-c4cccnc4)nc32)C1` (stereo not given), the Percent Effect in [1] is -4.12%; in [2] it was 10.8%; in [3], 3.74%; in [4], 3.75%; in experiment [5], 1%; in experiment [6], -2.44%. The Percent Effect in experiment [7] was -4.78%; in experiment [8], 19.9%; in experiment [9] it was 5.19%; in experiment [10], 8.79%; in experiment [11] it was 3.24%; in experiment [12] it was 10.3%. For the same compound, in experiment [13], the Percent Effect worked out at 2.57%.
